{
  "source": "the supplement of paper PMC10037445",
  "key": {"RAW-Dual [1]": {"tested_on": "RAW-Dual", "test": "IRF Lucia reporter activity, fold change vs agonist alone; higher = enhanced IRF activity", "details": "library stock concentration (final ~1000-fold dilution): 10 mM; cytotoxicity flag (confluency mask): not cytotoxic; agonist: MPLA (TLR4) […]", "how_it_was_run": "(§1)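 RAW-Dual macrophages (50,000 cells/well in DMEM, 384-well plates) received 50 nL of library stock by pin tool, then a PRR agonist 1 h later, and were kept at 37 °C, 5% CO2. After 20 hours, supernatant was read for IRF by QuantiLuc luminescence and for NF-κB by QuantiBlue absorbance at 620 nm. Reporter activity is fold change over agonist-alone wells. Cytotoxic wells had IncuCyte confluency below 70% of agonist controls in both mask sets.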"}, "RAW-Dual [2]": {"tested_on": "RAW-Dual", "test": "IRF Lucia reporter activity, fold change vs agonist alone; cytotoxicity flag (confluency mask): not cytotoxic; higher = enhanced IRF activity", "how_it_was_run": "as §1"}, "RAW-Dual [3]": {"tested_on": "RAW-Dual", "test": "IRF Lucia reporter activity, fold change vs agonist alone; cytotoxicity flag (confluency mask): cytotoxic (confluency <70% of control); higher = enhanced IRF activity", "how_it_was_run": "as §1"}, "[4]": {"details": "agonist: 3'3'-cGAMP (STING) 10 ug/mL"}},
  "note": "Whole data set: some 2,900 compounds, median “IRF Lucia reporter activity, fold change vs agonist alone” near 0.9, cut for the highest 2% near 2.8. The list comes from a sample in which the highest values are over-represented; it also holds similar structures and randomly drawn compounds.",
  "data": [
    {"smiles": "COC1CC2CCC(C)C(O)(O2)C(=O)C(=O)N2CCCCC2C(=O)OC(C(C)CC2CCC(OCCO)C(OC)C2)CC(=O)C(C)C=C(C)C(O)C(OC)C(=O)C(C)CC(C)C=CC=CC=C1C", "note": "(centres undefined)", "values": [
      {"measurement": "IRF Lucia reporter activity", "setting": "RAW-Dual [1]", "value": 3.06}
    ]},
    {"smiles": "COC1CC2CCC(C)C(O)(O2)C(=O)C(=O)N2CCCCC2C(=O)OC(C(C)CC2CCC(OC(=O)C(C)(CO)CO)C(OC)C2)CC(=O)C(C)C=C(C)C(O)C(OC)C(=O)C(C)CC(C)C=CC=CC=C1C", "note": "(centres undefined)", "values": [
      {"measurement": "IRF Lucia reporter activity", "setting": "RAW-Dual [1]", "value": 4.11}
    ]},
    {"smiles": "COC1CC2CCC(C)C(O)(O2)C(=O)C(=O)N2CCCCC2C(=O)OC(C(C)CC2CCC(OP(C)(C)=O)C(OC)C2)CC(=O)C(C)C=C(C)C(O)C(OC)C(=O)C(C)CC(C)C=CC=CC=C1C", "note": "(centres undefined) (library stock concentration (final ~1000-fold dilution): 10 mM)", "values": [
      {"measurement": "IRF Lucia reporter activity", "setting": "RAW-Dual [2]; [4]", "value": 1.03},
      {"measurement": "IRF Lucia reporter activity", "setting": "RAW-Dual [2]; agonist: LPS (TLR4) 0.1 ug/mL", "value": 1.6}
    ]},
    {"smiles": "CCC1/C=C(\\C)CC(C)CC(OC)C2OC(O)(C(=O)C(=O)N3CCCCC3C(=O)OC(/C(C)=C/C3CCC(Cl)C(OC)C3)C(C)C(O)CC1=O)C(C)CC2OC", "note": "(centres undefined)", "values": [
      {"measurement": "IRF Lucia reporter activity", "setting": "RAW-Dual [1]", "value": 1.02}
    ]},
    {"smiles": "COC1CC2CCC(C)C(O)(O2)C(=O)C(=O)N2CCCCC2C(=O)OC(C(C)CC2CCC(O)C(OC)C2)CC(=O)C(C)C=C(C)C(O)C(OC)C(=O)C(C)CC(C)C=CC=CC=C1C", "note": "(centres undefined) (library stock concentration (final ~1000-fold dilution): .1 mM)", "values": [
      {"measurement": "IRF Lucia reporter activity", "setting": "RAW-Dual [2]; [4]", "value": 0.922},
      {"measurement": "IRF Lucia reporter activity", "setting": "RAW-Dual [2]; agonist: LPS (TLR4) 0.1 ug/mL", "value": 0.698}
    ]},
    {"smiles": "COC1CC2CCC(C)C(O)(O2)C(=O)C(=O)N2CCCCC2C(=O)OC(C(C)CC2CCC(O)C(OC)C2)CC(=O)C(C)C=C(C)C(O)C(OC)C(=O)C(C)CC(C)C=CC=CC=C1C", "note": "(centres undefined) (library stock concentration (final ~1000-fold dilution): 10 mM)", "values": [
      {"measurement": "IRF Lucia reporter activity", "setting": "RAW-Dual [2]; [4]", "value": 1.05},
      {"measurement": "IRF Lucia reporter activity", "setting": "RAW-Dual [2]; agonist: LPS (TLR4) 0.1 ug/mL", "value": 2.09}
    ]},
    {"smiles": "COC1CC2CCC(C)C(O)(O2)C(=O)C(=O)N2CCCCC2C(=O)OC(C(C)CC2CCC(n3cnnn3)C(OC)C2)CC(=O)C(C)C=C(C)C(O)C(OC)C(=O)C(C)CC(C)C=CC=CC=C1C", "note": "(centres undefined)", "values": [
      {"measurement": "IRF Lucia reporter activity", "setting": "RAW-Dual [1]", "value": 0.832}
    ]},
    {"smiles": "COC1CC2CCC(C)C(O)(O2)C(=O)C(=O)N2CCCCC2C(=O)OC(C(C)CC2CCC(n3cnnn3)C(OC)C2)CC(=O)C(C)C=C(C)C(O)C(OC)C(=O)C(C)CC(C)C=CC=CC=C1C", "note": "(centres undefined) (library stock concentration (final ~1000-fold dilution): 10 mM)", "values": [
      {"measurement": "IRF Lucia reporter activity", "setting": "RAW-Dual [2]; [4]", "value": 0.943},
      {"measurement": "IRF Lucia reporter activity", "setting": "RAW-Dual [2]; agonist: LPS (TLR4) 0.1 ug/mL", "value": 0.694}
    ]},
    {"smiles": "COC1CC2CCC(C)C(O)(O2)C(=O)C(=O)N2CCCCC2C(=O)OC(C(C)CC2CCC(OP(C)(C)=O)C(OC)C2)CC(=O)C(C)C=C(C)C(O)C(OC)C(=O)C(C)CC(C)C=CC=CC=C1C", "note": "(centres undefined)", "values": [
      {"measurement": "IRF Lucia reporter activity", "setting": "RAW-Dual [1]", "value": 1.24}
    ]},
    {"smiles": "COC1CC2CCC(C)C(O)(O2)C(=O)C(=O)N2CCCCC2C(=O)OC(C(C)CC2CCC(OC(=O)C(C)(CO)CO)C(OC)C2)CC(=O)C(C)C=C(C)C(O)C(OC)C(=O)C(C)CC(C)C=CC=CC=C1C", "note": "(centres undefined) (library stock concentration (final ~1000-fold dilution): 10 mM)", "values": [
      {"measurement": "IRF Lucia reporter activity", "setting": "RAW-Dual [2]; [4]", "value": 0.69},
      {"measurement": "IRF Lucia reporter activity", "setting": "RAW-Dual [2]; agonist: LPS (TLR4) 0.1 ug/mL", "value": 2.98}
    ]},
    {"smiles": "COC1CC2CCC(C)C(O)(O2)C(=O)C(=O)N2CCCCC2C(=O)OC(C(C)CC2CCC(O)C(OC)C2)CC(=O)C(C)C=C(C)C(O)C(OC)C(=O)C(C)CC(C)C=CC=CC=C1C", "note": "(centres undefined)", "values": [
      {"measurement": "IRF Lucia reporter activity", "setting": "RAW-Dual [1]", "value": 1.46}
    ]},
    {"smiles": "CCC1/C=C(\\C)CC(C)CC(OC)C2OC(O)(C(=O)C(=O)N3CCCCC3C(=O)OC(/C(C)=C/C3CCC(Cl)C(OC)C3)C(C)C(O)CC1=O)C(C)CC2OC", "note": "(centres undefined) (library stock concentration (final ~1000-fold dilution): 10 mM)", "values": [
      {"measurement": "IRF Lucia reporter activity", "setting": "RAW-Dual [2]; [4]", "value": 0.715},
      {"measurement": "IRF Lucia reporter activity", "setting": "RAW-Dual [2]; agonist: LPS (TLR4) 0.1 ug/mL", "value": 1.66}
    ]},
    {"smiles": "CCCc1nc(C)c2c(=O)[nH]c(-c3cc(S(=O)(=O)N4CCN(CC)CC4)ccc3OCC)nn12.Cl.O.O.O", "values": [
      {"measurement": "IRF Lucia reporter activity", "setting": "RAW-Dual [1]", "value": 0.917}
    ]},
    {"smiles": "CCCc1nc(C)c2c(=O)[nH]c(-c3cc(S(=O)(=O)N4CCN(CC)CC4)ccc3OCC)nn12.Cl.O.O.O", "note": "(library stock concentration (final ~1000-fold dilution): 10 mM)", "values": [
      {"measurement": "IRF Lucia reporter activity", "setting": "RAW-Dual [2]; [4]", "value": 0.839},
      {"measurement": "IRF Lucia reporter activity", "setting": "RAW-Dual [2]; agonist: LPS (TLR4) 0.1 ug/mL", "value": 0.967}
    ]},
    {"smiles": "O=C(NCCN1CCOCC1)Nc1nc2ccc(Sc3nnc4ccc(-c5ccc(F)cc5)nn34)cc2s1", "values": [
      {"measurement": "IRF Lucia reporter activity", "setting": "RAW-Dual [1]", "value": 0.994}
    ]},
    {"smiles": "O=C(NCCN1CCOCC1)Nc1nc2ccc(Sc3nnc4ccc(-c5ccc(F)cc5)nn34)cc2s1", "note": "(library stock concentration (final ~1000-fold dilution): 10 mM)", "values": [
      {"measurement": "IRF Lucia reporter activity", "setting": "RAW-Dual [2]; [4]", "value": 1.09},
      {"measurement": "IRF Lucia reporter activity", "setting": "RAW-Dual [2]; agonist: LPS (TLR4) 0.1 ug/mL", "value": 1.23}
    ]},
    {"smiles": "CC1=C(CSC(=S)N2CCCCC2)C(=O)c2ccccc2C1=O", "note": "(library stock concentration (final ~1000-fold dilution): 10 mM)", "values": [
      {"measurement": "IRF Lucia reporter activity", "setting": "RAW-Dual [3]; [4]", "value": 0.553},
      {"measurement": "IRF Lucia reporter activity", "setting": "RAW-Dual [3]; agonist: LPS (TLR4) 0.1 ug/mL", "value": 0.0143}
    ]},
    {"smiles": "COc1cc2c(cc1OC(C)C)C(c1ccc(Cl)cc1)N(c1ccc(N(C)CC3CCC(N4CCN(C)C(=O)C4)CC3)cc1)C(=O)C2", "note": "(centres undefined) (library stock concentration (final ~1000-fold dilution): 10 mM)", "values": [
      {"measurement": "IRF Lucia reporter activity", "setting": "RAW-Dual [2]; [4]", "value": 0.135},
      {"measurement": "IRF Lucia reporter activity", "setting": "RAW-Dual [2]; agonist: LPS (TLR4) 0.1 ug/mL", "value": 1.35}
    ]},
    {"smiles": "CC(N)C1CCC(C(=O)Nc2ccncc2)CC1.Cl.Cl", "note": "(centres undefined)", "values": [
      {"measurement": "IRF Lucia reporter activity", "setting": "RAW-Dual [1]", "value": 0.773}
    ]},
    {"smiles": "CC(N)C1CCC(C(=O)Nc2ccncc2)CC1.Cl.Cl", "note": "(centres undefined) (library stock concentration (final ~1000-fold dilution): 10 mM)", "values": [
      {"measurement": "IRF Lucia reporter activity", "setting": "RAW-Dual [2]; [4]", "value": 0.926},
      {"measurement": "IRF Lucia reporter activity", "setting": "RAW-Dual [2]; agonist: LPS (TLR4) 0.1 ug/mL", "value": 0.81}
    ]},
    {"smiles": "Oc1cccc(-c2nc(N3CCOCC3)c3oc4ncccc4c3n2)c1", "values": [
      {"measurement": "IRF Lucia reporter activity", "setting": "RAW-Dual [1]", "value": 1.42}
    ]},
    {"smiles": "Nc1ccc(-c2cccc(C(=O)Nc3cnc4nc(N5CCOCC5)oc4c3)n2)cn1", "note": "(library stock concentration (final ~1000-fold dilution): 10 mM)", "values": [
      {"measurement": "IRF Lucia reporter activity", "setting": "RAW-Dual [2]; [4]", "value": 0.717},
      {"measurement": "IRF Lucia reporter activity", "setting": "RAW-Dual [2]; agonist: LPS (TLR4) 0.1 ug/mL", "value": 1.48}
    ]},
    {"smiles": "Nc1ccc(C(=O)Nc2cccc(-c3nc(N4CCOCC4)c4oc5ncccc5c4n3)c2)cn1", "note": "(library stock concentration (final ~1000-fold dilution): 10 mM)", "values": [
      {"measurement": "IRF Lucia reporter activity", "setting": "RAW-Dual [2]; [4]", "value": 0.205},
      {"measurement": "IRF Lucia reporter activity", "setting": "RAW-Dual [2]; agonist: LPS (TLR4) 0.1 ug/mL", "value": 3.93}
    ]},
    {"smiles": "Oc1cccc(-c2nc(N3CCOCC3)c3oc4ncccc4c3n2)c1", "note": "(library stock concentration (final ~1000-fold dilution): 10 mM)", "values": [
      {"measurement": "IRF Lucia reporter activity", "setting": "RAW-Dual [2]; [4]", "value": 0.381},
      {"measurement": "IRF Lucia reporter activity", "setting": "RAW-Dual [2]; agonist: LPS (TLR4) 0.1 ug/mL", "value": 1.94}
    ]},
    {"smiles": "Nc1ccc(C(=O)Nc2cccc(-c3nc(N4CCOCC4)c4oc5ncccc5c4n3)c2)cn1", "values": [
      {"measurement": "IRF Lucia reporter activity", "setting": "RAW-Dual [1]", "value": 3.52}
    ]}
  ]
}
